Consider 40 compounds from PubChem BioAssay (NCATS).

Results filed as inconclusive are left out. Entries that show only a call come without a potency. Calls of active or inactive are those of the source. The call rests on the fitted dose curve; in most records, active means well fitted inhibition curve with a large enough effect; inconclusive means small, poorly fitted or top-dose-only effect; inactive means flat fitted curve, though single readings scatter.

Sequence of Calcium and integrin-binding protein 1 (Homo sapiens) (Q99828 whole entry, looked up): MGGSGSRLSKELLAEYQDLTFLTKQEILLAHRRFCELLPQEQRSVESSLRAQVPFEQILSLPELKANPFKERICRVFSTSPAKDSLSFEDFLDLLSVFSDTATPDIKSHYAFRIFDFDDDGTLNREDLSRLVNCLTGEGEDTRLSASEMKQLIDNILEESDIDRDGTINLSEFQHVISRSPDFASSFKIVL

The assay addresses Calcium and integrin-binding protein 1 (Homo sapiens) (UniProt Q99828). Kind of assay: Primary qHTS for Identification of Calcium Integrin Binding Protein 1 (CIB1) Competitor (AID 1508620).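 Further: GST tagged CIB1 binding a fluorescein labelled alphaIIb integrin peptide tracer; top concentration of the series differs between compounds.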 The conditions noted are these: CIB1-GST / FITC-alphaIIb peptide fluorescence polarization; series mostly up to 114 µM. Summed up:
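CIB1-GST (1 uM final) and compound incubated 15 min at room temperature before adding FITC-alphaIIb peptide tracer (100 nM final). Competition for binding read by fluorescence polarization (ex 480, em 540) after another 15 min at room temperature.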
Regarding `Cc1ccccc1-c1nc(NCc2ccc(-c3cccnc3)cc2)c2ccccc2n1`, the Potency result was “inactive”. `CC(=O)Nc1cccc(S(=O)(=O)N2CCN(S(=O)(=O)c3ccc4c(c3)OCCO4)CC2)c1`: the Potency entry was “inactive”.

Take `COc1ccc(C2Cc3ccccc3C(=O)N2Cc2ccccc2)cc1COc1ccc(NC(C)=O)cc1` (stereo not given): the Potency entry is “inactive”. In the case of `Cc1cc2c(s1)c1cnn(Cc3ccc(SC(F)(F)F)cc3)c(=O)c1n2C` it was “inactive”. The same measure for `CC(C)Oc1cccc(-c2ccnc(N3CCC(C(N)=O)CC3)n2)c1`: “inactive”; for `[O-][n+]1onc(-c2ccccc2)c1/C=N/O`: “inactive”. As for `Cc1ccc(-c2cnn(CC(=O)N(C)C(C)c3ccco3)c(=O)c2)cc1` (stereo not given), the Potency entry was “inactive”. For the compound `Cc1ccnc(NC(=S)N2CCN(c3ccc(N)cc3)CC2)c1`, the Potency entry is “inactive”.

On to `O=C1c2ccccc2NC(c2ccccc2O)N1Cc1ccccc1` (stereo not given), for which the Potency entry was “inactive”. The same measure for `Cc1ccccc1C(=O)N1CCc2cc(-c3nc(NC(=O)Cc4ccccc4)sc3C)ccc21`: “inactive”; for `Cc1c(C(=O)NCC2CCCO2)[nH]c2c1C(=O)CC(c1ccco1)C2` (stereo not given): “inactive”; for `CC(C)(C)CNc1ncnc2ccc(-c3ccc(C(=O)O)o3)cc12`: “inactive”.

In the case of `CC(C)c1nc2c(cnn2C)c(=O)n1N`, the Potency entry is “inactive”. In the case of `CC(=O)Nc1sc2c(c1-c1ccc(F)cc1)CCNC2` it was “inactive”; in that of `COc1ccc(C(=O)O)cc1COc1ccc(NC(C)=O)cc1`, “inactive”. In the case of `Cc1ccnc(NC(=S)NCCN(C)c2cccc(C(F)(F)F)c2)c1` it was “inactive”; in that of `Brc1cnc2nc(SCc3ccccc3)[nH]c2c1`, “inactive”. Take `COc1ccc([C@H]2[C@H](c3ccccc3)C(=O)N2Cc2ccccc2)cc1COc1ccc(NC(C)=O)cc1`: the Potency result was “inactive”.

Consider `NC(=O)C1CCN(c2nc(-c3ccccc3Br)cs2)CC1`, for which the Potency entry is “inactive”. The same measure for `Cc1ccc(OCCn2c(CCNC(=O)Cc3ccccc3F)nc3ccccc32)cc1`: “inactive”. Consider `Cc1nnc(-c2cnn(C)c2N)n1CCc1cccs1`, for which the Potency result was “inactive”. In the case of `Cc1ccc(OCCn2c(CCNC(=O)/C=C/c3ccccc3)nc3ccccc32)cc1` it was “inactive”; in that of `COc1ccccc1-c1ccc(=O)n(CC(=O)NCCc2ccccc2)n1`, “inactive”.

As for `Cc1cc(C)nc(NC(=S)N2CCN(c3nc4ccccc4o3)CC2)c1`, the Potency result is “inactive”. In the case of `CC(Nc1nc(-c2ccccc2C(F)(F)F)nc2ccccc12)c1ccc(-c2ccccc2)cc1` (stereo not given), the Potency entry was “inactive”. With `COc1cc(CNc2ncnc3ccc(-c4c(C)noc4C)cc23)cc(OC)c1OC`, the Potency result is “inactive”. Consider `N[C@@H](Cc1ccccc1)C(=O)Nc1ccc(Cl)cc1C(=O)c1ccc[nH]1`, for which the Potency result is “inactive”. On to `Cn1ncc2ccc(-c3ccc4ncnc(NCc5cccs5)c4c3)cc21`, for which the Potency result is “inactive”. Consider `O=C(Cc1ccccc1)Nc1ncnc2c1C(c1ccccc1)c1c(ccc3ccccc13)O2` (stereo not given), for which the Potency result was “inactive”.

Regarding `Cc1cc(NC(=O)Nc2nnc(-c3cccnc3)s2)ccc1Cl`, the Potency result was “inactive”. The same measure for `O=S(=O)(c1ccc2c(c1)OCCO2)N1CCN(S(=O)(=O)c2cc(F)c(F)cc2F)CC1`: “inactive”; for `O=C(O)c1ccc(O)c2ncc(N3CC(N4CCOCC4)C3)cc12`: “inactive”. Regarding `O=C(OCc1c(-c2ccccc2)no[n+]1[O-])c1ccccc1`, the Potency result was “inactive”.

Regarding `O=C(OCC#CCSc1nnc(-c2cccc3ccccc23)o1)c1cccc(F)c1`, the Potency entry was “inactive”. Regarding `COc1cccc(C2c3c(ncn(-c4ccc(C(C)(C)C)cc4)c3=N)Oc3ccc4ccccc4c32)c1` (stereo not given), the Potency result was “inactive”.

Take `S=C(Nc1cc(Cl)ccn1)N1CCN(c2ccc(Cl)cc2Cl)CC1`: the Potency result was “inactive”.

Take `CCOc1ccccc1-c1nnc2n1N=C(c1ccc(OC)cc1)CS2`: the Potency result was “inactive”. `COc1cccc(CNc2ccc(S(=O)(=O)Nc3ncccn3)cc2)c1O`: the Potency entry is “inactive”. In the case of `Cc1noc(C)c1-c1csc(N2CCC(C(N)=O)CC2)n1` it was “inactive”; in that of `CCOC(=O)c1c(-c2ccc(OC)cc2)csc1NC(=O)C1CCCO1` (stereo not given), “inactive”.
